{
  "source": "PubChem BioAssay (NCI)",
  "note": "About 83,000 compounds went through this panel and 20% of them were active in at least one assay; those are over-represented in the sample as a whole.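 Cell lines were cultured in 96-well plates, exposed to a single compound concentration, and assessed for percent growth 48 hours later.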 Active and inactive are the calls of the source.",
  "data": [
    {"system": "OVCAR-4 ovarian", "assay": "NCI-60 one-dose screen, 48 h (100 = growth as untreated, 0 = no growth, -100 = all killed)", "conditions": "10 µM unless noted", "method": "Growth inhibition of the OVCAR-4 human tumor cell line is measured as a screen for anti-cancer activity. Cells are grown in 96 well plates and exposed to the test compound for 48 hours. Compounds are tested at a single concentration, which is 10^-5 M for most compounds. The reported endpoint is percent growth (GI% or GIPRCNT), where numbers from 0 - 100% represent growth inhibition, and numbers from -100% - 0 represent cell death. For example, a value of 40 represents 60% growth inhibition. A value of 0 means no net growth occurred over the course of the experiment. A value of -40 indicates 40% of cells at the beginning of the experiment died by the end of the experiment. A value of -100 means all cells are dead at the end of the experiment.\nNCI-60 Human Tumor Cell Lines Screen was performed using the standard one-dose NCI protocol, which is described in more detail at https://dtp.cancer.gov/discovery_development/nci-60/default.htm.\nCompounds with GIPRCNT values below 10 were considered active. Activity score was based on GIPRCNT using the following formula: […]\nScore is 0 for GIPRCNT values of 100 or above, 50 for GIPRCNT values of 0, and 100 for GIPRCNT values of -100.", "values": [
      {"smiles": "O=C([O][Sn]([O]C(=O)c1ccccn1)([c]1ccccc1)[c]1ccccc1)c1ccccn1", "growth": "81.3% (inactive)"},
      {"smiles": "CCCCCCCCCCCCNC(=O)[C@H]1CSC(c2ccsc2)N1", "note": "(stereo not given in full)", "growth": "-84.6% (active)"},
      {"smiles": "CCN(CC)CCCC(C)Nc1c2ccc(Cl)cc2nc2cc(OC)c(OC)cc12", "note": "(stereo not given)", "growth": "-30.7% (active)"},
      {"smiles": "Cc1cc(C(C)(C)C)ccc1S", "growth": "99.2% (inactive)"},
      {"smiles": "O=S(=O)(NCCCNc1nccc(-n2ccc3cccnc32)n1)c1cccc(C(F)(F)F)c1", "growth": "101% (inactive)"},
      {"smiles": "O=[N+]([O-])c1ccc(-c2cn(-c3ccccc3)c(-c3ccccc3)n2)cc1", "growth": "84.2% (inactive)"},
      {"smiles": "O=C(Nc1ccc(Cl)c(Cl)c1)NS(=O)(=O)c1cnccc1Oc1ccc(F)cc1", "growth": "52% (inactive)"},
      {"smiles": "Cc1c(C(=O)/C=C/c2csc3ccccc23)[n+](=O)c2ccccc2n1[O-]", "growth": "43.5% (inactive)"},
      {"smiles": "COc1ccc(S(=O)(=O)NCCCNc2nccc(-c3c(-c4cccc([N+](=O)[O-])c4)nc4sccn34)n2)cc1", "growth": "29.2% (inactive)"},
      {"smiles": "C=CCn1c2ccccc2c2c3c(c4c5ccccc5n(CC=C)c4c21)C(=O)N(O)C3=O", "growth": "45.8% (inactive)"},
      {"smiles": "N#Cc1c(Nc2ccccc2)nc2n(c1=O)-c1ccccc1Sc1ccccc1-2", "growth": "58.4% (inactive)"},
      {"smiles": "C=C1CC2(OC1=O)C(=O)N(CCCN1C(=O)C3(CC(=C)C(=O)O3)c3ccccc31)c1ccccc12", "note": "(stereo not given)", "growth": "25.2% (inactive)"},
      {"smiles": "C=C[C@@H]1C[C@H](O)Cc2ccccc2N1", "growth": "113% (inactive)"},
      {"smiles": "CCN(CC)CCOc1ccc(Cl)c(C)c1", "growth": "117% (inactive)"},
      {"smiles": "O=S(=O)(c1ccc(OCCO)cc1)c1ccc(OCCO)cc1", "growth": "111% (inactive)"},
      {"smiles": "O=c1[nH]c(NCc2ccccc2)nc2nc(Nc3ccc(NC(=S)Nc4ccccc4)cc3)nc(-c3ccc(O)cc3O)c12", "growth": "114% (inactive)"},
      {"smiles": "COc1ccc2c(c1)C(c1cc(OC)c3c(c1)OCO3)C1=C(COC1=O)N2", "note": "(stereo not given)", "growth": "41.2% (inactive)"},
      {"smiles": "Nc1cccc(Cl)c1N", "growth": "94.4% (inactive)"},
      {"smiles": "Cc1ccc(Cc2c(C=O)nc(N)[nH]c2=O)c2ccccc12", "growth": "97.6% (inactive)"},
      {"smiles": "N/C(=N\\C(N)=N\\c1nc2ccccc2s1)c1cccc(Br)c1", "growth": "107% (inactive)"},
      {"smiles": "CC1(c2ccc(Cl)cc2)OC(=O)CC(=O)O1", "growth": "-2.18% (active)"},
      {"smiles": "c1ccc(-c2cn(-c3ccccc3)c(-c3ccccc3)n2)cc1", "growth": "88.7% (inactive)"},
      {"smiles": "CCCC(=O)Oc1ccc(/C(=C(\\C)c2ccccc2)c2ccc(OCCN(CC)CC)cc2)cc1", "growth": "86.6% (inactive)"},
      {"smiles": "Cc1csc(NC(c2ccc(Br)cc2)c2c(C)nc3ccccn23)n1", "note": "(stereo not given)", "growth": "81.5% (inactive)"},
      {"smiles": "COc1ccc(Nc2ncccc2C(=O)NCc2cn(Cc3cccc(Oc4ccccc4)c3)nn2)cc1", "growth": "71.1% (inactive)"},
      {"smiles": "Cc1cc(C)n(-c2nnc3n2N=C(c2ccc(-c4ccccc4)cc2)CS3)n1", "growth": "74.7% (inactive)"},
      {"smiles": "CN1CCN(Cc2ccc(NC(=O)c3nc4ccc5[nH]ncc5c4c4c3CCC4)cc2C(F)(F)F)CC1", "growth": "68.3% (inactive)"},
      {"smiles": "COc1ccc(C(=O)n2nc(/C=C/c3ccc(O)c(OC)c3)cc2/C=C/c2ccc(O)c(OC)c2)cc1", "growth": "-7.85% (active)"},
      {"smiles": "COc1cc2c(cc1O)CCN1C[C@@H](CC(C)C)[C@@H](O)C[C@@H]21", "growth": "98.6% (inactive)"},
      {"smiles": "CCOC(=O)CC(=O)OC", "growth": "100% (inactive)"},
      {"smiles": "CCCCCCCCCCCCNC(=O)[C@H]1CSC(c2cc3ccccc3s2)N1", "note": "(stereo not given in full)", "growth": "-68.5% (active)"},
      {"smiles": "Cn1ccc(=O)c(S(N)(=O)=O)c1", "growth": "95.8% (inactive)"},
      {"smiles": "COc1ccc2c(c1)cn1c3ccc(OC)cc3[nH]c(=O)c21", "growth": "40.4% (inactive)"},
      {"smiles": "COc1ccc(Nc2[nH]n3c(=O)cc(C)nc3c2C(N)=O)c(OC)c1", "growth": "99.2% (inactive)"},
      {"smiles": "Nc1ccc(C(=O)CSc2nc3ccccc3[nH]2)cc1", "growth": "110% (inactive)"},
      {"smiles": "COc1ccc(-n2c(-c3ccccc3)c(-c3ccccc3)c3c(SCC(=O)N/N=C/c4ccc(Cl)cc4)ncnc32)cc1", "growth": "92% (inactive)"},
      {"smiles": "COc1ccc(N=Cc2c(O)ccc3c2oc2cc(Cl)c(O)c(Cl)c23)cc1", "growth": "98.3% (inactive)"},
      {"smiles": "COc1cc(-c2nc(N=Nc3c(O)[nH]c4ccc(Br)cc34)[nH]c(=O)c2C#N)cc(OC)c1OC", "growth": "101% (inactive)"},
      {"smiles": "CCOC(=O)CN1/C(=N/c2sc3c(c2C(=O)OCC)CCN(C(=O)OCC)C3)SC(=O)/C1=C\\C(=O)OC", "growth": "86.8% (inactive)"},
      {"smiles": "C=C1CCC2C3(C)COC(C)(C)OC3CCC2(C)C1C/C=C1/C(=O)OCC1Oc1ccccc1OC", "note": "(stereo not given)", "growth": "60.7% (inactive)"}
    ]}
  ]
}
